Test results from the supplement of paper PMC12045047.
Where a name gives a salt, the structure may show the parent alone.

What follows are compounds tested on primary human airway basal cells (HBEC, luciferase-transduced) (assay: proliferation (luciferase bioluminescence) Z score relative to plate mean; higher = more proliferation / more cells, active = 1.96 or more). Settings: donor: 1; 0.5 µM; library: ENZO Libraries; 4 days.
Method: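 Primary human bronchial epithelial (airway basal) cells from two donors, lentivirally transduced with pHIV-Luc-ZsGreen, were seeded at 2000 cells/well in 384-well plates in FAD medium with ENZO or Prestwick library compounds and cultured for 4 days. Luciferin was then added and bioluminescence was read as a measure of cell number. Relative light units were converted to Z scores against the plate, and the mean of triplicate wells is reported.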

proliferation, active:
CN(C)CCCn1cc(C2=C(c3c[nH]c4ccccc34)C(=O)NC2=O)c2ccccc21 2.64

proliferation, inactive:
Cn1cnc2c(NCc3ccccc3)nc(NCCO)nc21 [Olomoucine] 0.166
Nc1nc2ncnc-2c[nH]1 [2-Aminopurine] -0.301
CC(C)(C)c1cc(C=C(C#N)C(N)=S)cc(C(C)(C)C)c1O -0.666
N=C(N)Nc1ccc(C(=O)Oc2ccc3cc(C(=N)N)ccc3c2)cc1 [Nafamostat mesylate] 0.0117
CC[C@H](CO)Nc1nc(NCc2ccccc2)c2ncn(C(C)C)c2n1 [Roscovitine] -0.00187
O=c1c(-c2ccc(O)cc2)coc2cc(O)cc(O)c12 [Genistein] 0.674
C=C1C(=O)O[C@@H](CCC)[C@@H]1C(=O)O [Butyrolactone 3] -0.342
CCCC(CCC)C(=O)NO [Valproic acid hydroxamate] -0.292
CO[C@H]1C[C@@H]2CC[C@@H](C)[C@@](O)(O2)C(=O)C(=O)N2CCCC[C@H]2C(=O)O[C@H]([C@H](C)C[C@@H]2CC[C@@H](O)[C@H](OC)C2)CC(=O)[C@H](C)/C=C(\C)[C@@H](O)[C@@H](OC)C(=O)[C@H](C)C[C@H](C)/C=C/C=C/C=C/1C [Rapamycin] -3.38
COC(=O)C[C@H](NC(=O)[C@H](C)NC(=O)[C@@H](NC(=O)OCc1ccccc1)C(C)C)C(=O)CF -0.208
NCC1CCC(C(=O)N[C@@H](Cc2ccccc2)C(=O)Nc2ccc(CC(=O)O)cc2)CC1 (stereo not given in full) 0.228
CC(C)c1cc(/C=C(\C#N)C(=O)NCCCc2ccccc2)cc(C(C)C)c1O -0.208
C=C(C)[C@@H](CC=C(C)C)C[C@@]12C[C@@H](CC=C(C)C)C(C)(C)[C@@](CC=C(C)C)(C(=O)C(C(=O)c3ccc(O)c(O)c3)=C1O)C2=O [Garcinol] -0.468
O=C(O)c1ccc2nc(-c3ccccc3)c(-c3ccccc3)nc2c1 -0.199
N#CC(C#N)=C(N)/C(C#N)=C/c1cc(O)c(O)c(O)c1 -0.239
O=C(O)CNC(=O)C(CS)Cc1ccccc1 (racemic) [DL-Thiorphan] 0.124
CCCC(CCC)C(=O)O [Valproic acid] -0.00583
O=C(O[C@@H]1Cc2c(O)cc(O)cc2O[C@@H]1c1cc(O)c(O)c(O)c1)c1cc(O)c(O)c(O)c1 [Epigallocatechin gallate] 0.183
CCOC(=O)C1=CN(Cc2ccccc2)C=C(C(=O)OCC)C1c1ccccc1 0.415

Same assay, conditions: donor: 1; 5 µM; library: ENZO Libraries; 4 days

proliferation, inactive:
Cn1cnc2c(NCc3ccccc3)nc(NCCO)nc21 [Olomoucine] -0.244
Nc1nc2ncnc-2c[nH]1 [2-Aminopurine] -0.296
CC(C)(C)c1cc(C=C(C#N)C(N)=S)cc(C(C)(C)C)c1O -0.702
N=C(N)Nc1ccc(C(=O)Oc2ccc3cc(C(=N)N)ccc3c2)cc1 [Nafamostat mesylate] -0.0211
CC[C@H](CO)Nc1nc(NCc2ccccc2)c2ncn(C(C)C)c2n1 [Roscovitine] -0.592
C=C1C(=O)O[C@@H](CCC)[C@@H]1C(=O)O [Butyrolactone 3] 0.149
CCCC(CCC)C(=O)NO [Valproic acid hydroxamate] -0.132
CO[C@H]1C[C@@H]2CC[C@@H](C)[C@@](O)(O2)C(=O)C(=O)N2CCCC[C@H]2C(=O)O[C@H]([C@H](C)C[C@@H]2CC[C@@H](O)[C@H](OC)C2)CC(=O)[C@H](C)/C=C(\C)[C@@H](O)[C@@H](OC)C(=O)[C@H](C)C[C@H](C)/C=C/C=C/C=C/1C [Rapamycin] -1.63
COC(=O)C[C@H](NC(=O)[C@H](C)NC(=O)[C@@H](NC(=O)OCc1ccccc1)C(C)C)C(=O)CF -0.0506
NCC1CCC(C(=O)N[C@@H](Cc2ccccc2)C(=O)Nc2ccc(CC(=O)O)cc2)CC1 (stereo not given in full) 0.079
CC(C)c1cc(/C=C(\C#N)C(=O)NCCCc2ccccc2)cc(C(C)C)c1O -0.405
C=C(C)[C@@H](CC=C(C)C)C[C@@]12C[C@@H](CC=C(C)C)C(C)(C)[C@@](CC=C(C)C)(C(=O)C(C(=O)c3ccc(O)c(O)c3)=C1O)C2=O [Garcinol] -0.215
O=C(O)c1ccc2nc(-c3ccccc3)c(-c3ccccc3)nc2c1 -0.68
N#CC(C#N)=C(N)/C(C#N)=C/c1cc(O)c(O)c(O)c1 -0.228
O=C(O)CNC(=O)C(CS)Cc1ccccc1 (racemic) [DL-Thiorphan] -0.0316
CCCC(CCC)C(=O)O [Valproic acid] -0.171
CN(C)CCCn1cc(C2=C(c3c[nH]c4ccccc34)C(=O)NC2=O)c2ccccc21 -0.932
O=C(O[C@@H]1Cc2c(O)cc(O)cc2O[C@@H]1c1cc(O)c(O)c(O)c1)c1cc(O)c(O)c(O)c1 [Epigallocatechin gallate] -0.177
CCOC(=O)C1=CN(Cc2ccccc2)C=C(C(=O)OCC)C1c1ccccc1 0.65

proliferation, active:
O=c1c(-c2ccc(O)cc2)coc2cc(O)cc(O)c12 [Genistein] 2.14
